This note sets out measurements from PubChem BioAssay (NCATS).

SMILES strings stand for the structures. Results filed as inconclusive are left out. Where a structure was tested more than once in an assay, its records may differ in their call. Activity calls are given as the source filed them. Unless noted, calls follow the shape of the dose curve; as a rule, active = well fitted curve in the direction sought with a large enough effect; inconclusive = small, poorly fitted or top-dose-only effect, or another doubt; inactive = no such curve, though single readings can be large; an effect the other way counts as inactive or inconclusive. Bounds are passed on as bounds.

Assay [1] concerns Zika virus NS2B-NS3 protease. As to the kind of experiment: Primary screen GU AMC qHTS for Zika virus inhibitors (AID 1347154).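 Also: 0% = no-inhibitor control and -100% = no-enzyme control; nearly all actives have a fitted effect of over 70% in size.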 The method, boiled down: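 Fluorogenic AMC-substrate cleavage by noncovalent NS2B-NS3 protease complex (25 nM, pH 8.0 Tris buffer with Tween 20) followed for 15 minutes at room temperature (~20% conversion). Percent inhibition from ex340/em450 signal change, fitted by 4-parameter Hill equation.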

A short description of assay [2]: Counterscreen qHTS for small molecule stabilizers of the endoplasmic reticulum resident proteome: GLuc-NoTag assay (AID 1508627).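 Also: series mostly up to about 76 µM; 0% = thapsigargin alone and -100% = DMSO vehicle control.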 The procedure, abridged:
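Counterscreen line: SH-SY5Y-GLuc-NoTag cells, treated with compound 19 hr before a 4 hr, 100 nM thapsigargin calcium depletion. Secreted Gaussia luciferase in the medium was measured by luminescence after coelenterazine was added (0.07x final), with cells unlysed.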

The nature of assay [3]: Cell Viability qHTS for small molecule stabilizers of the endoplasmic reticulum resident proteome (AID 1508629).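 Also: human SH-SY5Y neuroblastoma cells carrying the GLuc-SERCaMP reporter; compound exposure about 46 h in total before the viability read; % is scaled to controls: 0 for no effect and ±100 for the full control effect.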 To be noted: cell viability counter-screen, 100 nM thapsigargin for final 4 h.
Assay [4] deals with Cytochrome P450 1A2 (Homo sapiens) (UniProt P05177). Description: p450-cyp1a2 (AID 410; calls by dose curve; also: potency is read from the fitted curve at half-maximal effect). The method, boiled down:
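Luminescent demethylation readout: Luciferin-ME (100uM, equal to Km) turned over by 20nM CYP1A2 for 60 min at room temperature after NADPH regeneration addition, following 10 min compound preincubation. Normalization used 57 uM furafylline as full inhibition.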

For assay [5], the target named is Glucocorticoid receptor (Homo sapiens) (UniProt P04150). As to the kind of experiment: GR-GFP Redistribution (AID 450;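 active = compounds whose dose series gives a full or clear partial fitted curve of increased nuclear translocation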; also: potency is read from the fitted curve at half-maximal effect). To be noted: U2OS GR-GFP nuclear translocation, laser cytometry, 2 h.
For assay [6] the target is unchanged. As to the kind of experiment: GR-EFC Redistribution (AID 451; calls by dose curve; also: potency is read from the fitted curve at half-maximal effect). To be noted: CHO-K1 GR-EFC translocation, beta-gal luminescence, 2 h. The procedure, abridged: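 Translocation of GR-ED fusion to nuclear EA restores b-gal, read by luminescence after 1 h room-temperature detection. Engineered CHO-K1 biosensor cells, 1,000/well, exposed 2 h at 37 C to titrations up to 46 uM final.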

Assay [7] addresses Mitogen-activated protein kinase 10 (Mus musculus) (UniProt Q61831). Description: JNK3 AlphaScreen Assay (AID 530; active = well fitted curve in either direction with a large enough effect, not every such curve was filed as active;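 also: kinase came from lysate of stimulated human HepG2 cells; signal reports phosphorylation of biotinylated GST-cJun 1-79 at Ser73 with 10 µM ATP; series mostly up to about 57 µM; % is scaled to controls: 0 for no effect and ±100 for the full control effect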). The procedure, abridged:
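qHTS titrations with 15 min compound pre-incubation before adding ATP (10 uM final). Read-out: AlphaScreen of Ser73-phosphorylated biotin-GST-cJun using HepG2 lysate JNK3 activated by IL-1β and TNFα.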

For assay [8], the target named is 3',5'-cyclic-AMP phosphodiesterase 4B (Homo sapiens) (UniProt Q07343). Description: qHTS Assay for Inhibitors of PDE-IV (AID 607; active = well fitted activation curve with a large enough effect in the main read-out, with a control signal flat, not every such curve was filed as active; also: % of control where 0% means no effect). The method, boiled down:
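Live HEK293 cells with a modified cyclic nucleotide-gated (CNG) channel report intracellular cAMP via membrane-potential dye fluorescence (ex 535/em 590 nm). Endogenous PDE-IV was targeted. Compounds were tested at up to 22.9 uM final; RO 20-1724 100 uM served as control.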

In assay [9] the target is Ubiquitin carboxyl-terminal hydrolase 1 (Homo sapiens) (UniProt O94782). Description: Inhibitors of USP1/UAF1: Pilot qHTS (AID 504865).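 Also: rhodamine fluorescence freed from ubiquitin-rhodamine substrate followed over time; top concentration of the series differs between compounds; % is scaled to controls: 0 for no effect and ±100 for the full control effect; nearly all actives have a fitted effect of over 35% in size.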 The method, boiled down:
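USP1/UAF1 complex (1nM) preincubated with compound 15 min at room temperature, then Ub-Rho substrate (150nM final) added. Fluorescence read kinetically at 480/540 nm, 6 reads every 60 seconds. Buffer: 50mM HEPES pH 7.8, 0.5mM EDTA, 0.1 mg/ml BSA, 1mM TCEP, 0.01% Tween-20.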

The target of assay [10] is DNA dC->dU-editing enzyme APOBEC-3G (Homo sapiens) (UniProt Q9HC16). Description: qHTS for inhibitors of Vif-A3G interactions: Validation (AID 588379). Also: 0% is about no effect. The method, boiled down:
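Yellow fluorescence (Ex 488, Em 500-530) of Vif-coexpressing HeLa A3G-eYFP cells, scanned by Acumen cytometer, reports blocked A3G degradation. Cells plated at 700/well overnight at 37 deg C before compound addition, then a further overnight compound incubation at 37 deg C.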

Assay [11] in a line: Confirmatory qHTS for small molecule stabilizers of the endoplasmic reticulum resident proteome: Secreted ER Calcium Modulated Protein (SERCaMP) assay (AID 1508628). Also: nearly all actives have a fitted effect of over 40% in size. Also: potency is read from the fitted curve at half-maximal effect. The method, boiled down:
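Reporter secretion upon ER calcium depletion (100 nM thapsigargin, 4 h, 37C) is measured as medium luminescence with coelenterazine, after 16 h compound pretreatment of SH-SY5Y-GLuc-SERCaMP cells; primary at three concentrations up to 38.3 uM, follow-up at 11 (up to 76.6 uM).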

Assay [12] concerns the target Cytochrome P450 3A4 (Homo sapiens) (UniProt P08684). As to the kind of experiment: qHTS Assay for Activators of Cytochrome P450 3A4 (AID 885). Also: nearly all actives have a fitted effect of over 65% in size. The procedure, abridged:
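Using 20nM recombinant human CYP3A4 in potassium phosphate (200mM), substrate Luciferin-PPXE at 25uM, luminescent luciferin detection followed a 60-min RT NADPH reaction; data scaled to 57 uM ketoconazole.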

Assay [13] deals with Cytochrome P450 2D6 (Homo sapiens) (UniProt P10635). Description: qHTS Assay for Inhibitors and Substrates of Cytochrome P450 2D6 (AID 891). Also: potency is read from the fitted curve at half-maximal effect; nearly all actives have a fitted effect of over 60% in size. The method, boiled down: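 Luminescent read-out of luciferin formed by 5 nM human CYP2D6 demethylating 30 uM Luciferin-ME EGE (Km level) over 60 min at room temperature after NADPH regeneration addition. Data normalized to full inhibition by 1.43 uM quinidine.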

Assay [14] has as its target Cytochrome P450 2C19 (Homo sapiens) (UniProt P33261). Description: qHTS Assay for Inhibitors and Substrates of Cytochrome P450 2C19 (AID 899). Also: potency is read from the fitted curve at half-maximal effect; nearly all actives have a fitted effect of over 60% in size. The procedure, abridged: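 5nM enzyme + 10uM Luciferin-H EGE (=KM), 50mM KPO4; cpd pin-transferred, 10 min 37C; NADPH regen, 60 min 37C; stopped w/ luciferin detection reagent, 20 min; luminescence. Normalized to 57uM ketoconazole (AC100).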

Sequence of Glucocorticoid receptor (Homo sapiens) (P04150 whole entry, looked up, the tested form may be a part): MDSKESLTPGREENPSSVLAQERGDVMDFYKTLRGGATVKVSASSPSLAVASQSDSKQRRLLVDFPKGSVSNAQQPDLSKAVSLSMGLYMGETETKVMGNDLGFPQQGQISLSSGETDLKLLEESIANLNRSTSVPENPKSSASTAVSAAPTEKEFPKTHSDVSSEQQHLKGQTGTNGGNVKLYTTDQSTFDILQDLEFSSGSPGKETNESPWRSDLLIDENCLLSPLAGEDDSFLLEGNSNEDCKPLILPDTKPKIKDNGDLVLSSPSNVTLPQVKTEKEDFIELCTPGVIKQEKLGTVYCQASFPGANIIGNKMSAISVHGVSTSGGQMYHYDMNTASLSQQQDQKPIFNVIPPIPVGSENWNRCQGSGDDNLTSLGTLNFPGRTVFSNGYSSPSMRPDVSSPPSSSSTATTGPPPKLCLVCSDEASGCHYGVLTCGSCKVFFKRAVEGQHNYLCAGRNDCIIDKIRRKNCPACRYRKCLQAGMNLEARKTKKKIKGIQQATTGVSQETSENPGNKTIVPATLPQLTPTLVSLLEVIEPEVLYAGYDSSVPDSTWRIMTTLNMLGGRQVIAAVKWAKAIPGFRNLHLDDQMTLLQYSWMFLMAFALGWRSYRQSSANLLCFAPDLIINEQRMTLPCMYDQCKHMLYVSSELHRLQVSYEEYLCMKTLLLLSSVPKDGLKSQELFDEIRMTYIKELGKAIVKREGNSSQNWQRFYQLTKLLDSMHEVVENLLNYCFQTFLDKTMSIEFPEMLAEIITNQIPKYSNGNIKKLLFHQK
Sequence of Cytochrome P450 1A2 (Homo sapiens) (P05177 whole entry, looked up): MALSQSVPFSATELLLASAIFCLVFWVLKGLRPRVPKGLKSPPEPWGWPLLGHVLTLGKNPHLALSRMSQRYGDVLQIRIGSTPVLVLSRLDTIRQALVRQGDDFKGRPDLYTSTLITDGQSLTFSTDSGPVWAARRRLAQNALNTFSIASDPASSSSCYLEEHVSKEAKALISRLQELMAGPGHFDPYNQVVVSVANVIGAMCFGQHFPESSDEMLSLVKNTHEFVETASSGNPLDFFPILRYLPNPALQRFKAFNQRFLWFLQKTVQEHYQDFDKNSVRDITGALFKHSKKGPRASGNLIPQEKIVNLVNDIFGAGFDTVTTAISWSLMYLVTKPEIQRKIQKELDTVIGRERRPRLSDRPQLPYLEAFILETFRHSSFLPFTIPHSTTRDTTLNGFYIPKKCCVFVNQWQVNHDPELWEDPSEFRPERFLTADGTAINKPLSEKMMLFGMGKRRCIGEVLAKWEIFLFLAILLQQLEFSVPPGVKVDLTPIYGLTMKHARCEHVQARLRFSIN
Sequence of DNA dC->dU-editing enzyme APOBEC-3G (Homo sapiens) (Q9HC16 whole entry, looked up): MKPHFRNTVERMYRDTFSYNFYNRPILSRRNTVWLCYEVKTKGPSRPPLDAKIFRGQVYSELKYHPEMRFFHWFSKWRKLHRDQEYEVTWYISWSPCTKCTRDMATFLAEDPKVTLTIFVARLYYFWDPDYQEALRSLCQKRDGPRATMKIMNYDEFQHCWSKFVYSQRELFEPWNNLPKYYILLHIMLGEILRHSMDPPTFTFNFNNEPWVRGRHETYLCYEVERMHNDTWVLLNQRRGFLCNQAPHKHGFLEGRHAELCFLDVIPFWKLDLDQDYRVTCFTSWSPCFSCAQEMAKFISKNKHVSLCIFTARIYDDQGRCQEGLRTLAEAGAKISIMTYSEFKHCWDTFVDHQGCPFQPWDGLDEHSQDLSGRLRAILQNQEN
Sequence of 3',5'-cyclic-AMP phosphodiesterase 4B (Homo sapiens) (Q07343 whole entry, looked up): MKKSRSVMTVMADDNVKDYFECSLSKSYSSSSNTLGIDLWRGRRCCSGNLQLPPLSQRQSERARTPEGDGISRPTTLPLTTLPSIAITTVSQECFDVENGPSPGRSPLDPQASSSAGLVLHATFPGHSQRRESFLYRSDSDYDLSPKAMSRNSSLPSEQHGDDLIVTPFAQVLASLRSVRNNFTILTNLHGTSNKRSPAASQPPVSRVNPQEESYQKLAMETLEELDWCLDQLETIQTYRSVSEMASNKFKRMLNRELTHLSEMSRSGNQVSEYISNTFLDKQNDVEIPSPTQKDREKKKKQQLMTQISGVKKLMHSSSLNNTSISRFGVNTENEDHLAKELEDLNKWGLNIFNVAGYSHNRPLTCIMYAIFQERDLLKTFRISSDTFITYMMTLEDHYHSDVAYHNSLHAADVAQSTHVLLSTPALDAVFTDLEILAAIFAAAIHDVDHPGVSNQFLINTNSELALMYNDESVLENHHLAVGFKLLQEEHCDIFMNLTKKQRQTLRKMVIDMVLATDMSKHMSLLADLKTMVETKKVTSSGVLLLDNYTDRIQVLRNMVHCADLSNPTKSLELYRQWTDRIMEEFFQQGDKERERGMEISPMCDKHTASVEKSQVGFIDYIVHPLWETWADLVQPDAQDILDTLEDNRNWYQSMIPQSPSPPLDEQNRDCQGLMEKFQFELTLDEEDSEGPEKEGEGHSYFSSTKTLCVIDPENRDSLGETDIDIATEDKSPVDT
Sequence of Cytochrome P450 3A4 (Homo sapiens) (P08684 whole entry, looked up): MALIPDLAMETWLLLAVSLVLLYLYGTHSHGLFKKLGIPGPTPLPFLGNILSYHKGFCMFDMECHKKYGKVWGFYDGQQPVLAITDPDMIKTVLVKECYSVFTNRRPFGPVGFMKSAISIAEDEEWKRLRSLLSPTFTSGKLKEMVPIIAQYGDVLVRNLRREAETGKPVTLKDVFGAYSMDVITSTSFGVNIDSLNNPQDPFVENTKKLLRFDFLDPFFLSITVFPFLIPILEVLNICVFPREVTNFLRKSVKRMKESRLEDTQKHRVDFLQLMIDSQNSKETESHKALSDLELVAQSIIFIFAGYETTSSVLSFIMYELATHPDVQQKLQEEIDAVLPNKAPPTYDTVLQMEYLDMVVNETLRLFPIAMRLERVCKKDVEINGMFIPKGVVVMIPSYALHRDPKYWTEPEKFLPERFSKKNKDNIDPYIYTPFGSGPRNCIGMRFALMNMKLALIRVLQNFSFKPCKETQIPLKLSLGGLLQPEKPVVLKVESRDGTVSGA
Sequence of Cytochrome P450 2D6 (Homo sapiens) (P10635 whole entry, looked up): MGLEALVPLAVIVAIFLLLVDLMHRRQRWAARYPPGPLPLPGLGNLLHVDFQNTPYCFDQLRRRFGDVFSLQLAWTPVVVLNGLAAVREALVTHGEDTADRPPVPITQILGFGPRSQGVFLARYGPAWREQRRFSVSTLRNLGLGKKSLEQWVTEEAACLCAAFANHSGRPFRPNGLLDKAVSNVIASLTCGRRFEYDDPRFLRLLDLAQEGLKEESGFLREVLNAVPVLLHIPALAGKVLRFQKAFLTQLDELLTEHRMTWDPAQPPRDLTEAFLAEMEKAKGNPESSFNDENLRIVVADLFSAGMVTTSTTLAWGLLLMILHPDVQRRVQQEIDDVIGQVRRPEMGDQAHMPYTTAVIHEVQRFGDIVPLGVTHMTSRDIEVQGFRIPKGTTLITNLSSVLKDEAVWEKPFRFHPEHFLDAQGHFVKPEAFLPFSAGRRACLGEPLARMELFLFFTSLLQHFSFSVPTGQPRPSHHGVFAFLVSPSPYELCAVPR
Sequence of Cytochrome P450 2C19 (Homo sapiens) (P33261 whole entry, looked up): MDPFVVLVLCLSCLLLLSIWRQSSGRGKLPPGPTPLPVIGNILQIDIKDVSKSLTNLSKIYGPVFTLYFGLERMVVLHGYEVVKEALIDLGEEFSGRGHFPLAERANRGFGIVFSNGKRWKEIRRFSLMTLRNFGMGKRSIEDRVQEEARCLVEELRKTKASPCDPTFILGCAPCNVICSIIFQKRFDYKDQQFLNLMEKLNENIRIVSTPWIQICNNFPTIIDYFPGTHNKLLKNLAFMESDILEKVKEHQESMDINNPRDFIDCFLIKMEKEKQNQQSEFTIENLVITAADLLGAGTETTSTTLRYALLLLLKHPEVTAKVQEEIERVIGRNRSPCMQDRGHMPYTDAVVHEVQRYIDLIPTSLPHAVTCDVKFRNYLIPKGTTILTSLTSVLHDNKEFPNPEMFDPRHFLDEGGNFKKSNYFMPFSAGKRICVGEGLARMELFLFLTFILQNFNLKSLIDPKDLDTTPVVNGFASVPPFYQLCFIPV
Sequence of Ubiquitin carboxyl-terminal hydrolase 1 (Homo sapiens) (O94782 whole entry, looked up): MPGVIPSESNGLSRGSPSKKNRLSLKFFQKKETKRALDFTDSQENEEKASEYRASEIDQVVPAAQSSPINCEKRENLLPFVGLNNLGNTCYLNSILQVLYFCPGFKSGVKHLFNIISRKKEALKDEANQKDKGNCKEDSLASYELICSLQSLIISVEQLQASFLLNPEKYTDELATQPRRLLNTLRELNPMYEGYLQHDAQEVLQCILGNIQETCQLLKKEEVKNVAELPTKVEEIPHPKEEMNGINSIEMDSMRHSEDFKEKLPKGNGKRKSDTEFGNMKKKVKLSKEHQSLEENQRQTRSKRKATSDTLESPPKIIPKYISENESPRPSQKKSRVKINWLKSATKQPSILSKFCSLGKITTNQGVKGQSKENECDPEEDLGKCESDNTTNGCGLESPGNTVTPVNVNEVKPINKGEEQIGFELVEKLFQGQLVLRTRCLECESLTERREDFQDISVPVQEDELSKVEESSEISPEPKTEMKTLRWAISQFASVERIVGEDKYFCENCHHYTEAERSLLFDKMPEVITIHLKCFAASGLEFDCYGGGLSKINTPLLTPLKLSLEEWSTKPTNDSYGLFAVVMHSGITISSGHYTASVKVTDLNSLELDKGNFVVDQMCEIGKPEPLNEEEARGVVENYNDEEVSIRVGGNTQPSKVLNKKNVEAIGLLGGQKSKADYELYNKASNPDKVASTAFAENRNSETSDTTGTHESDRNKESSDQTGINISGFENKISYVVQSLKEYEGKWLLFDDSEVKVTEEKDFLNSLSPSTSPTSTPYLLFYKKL

Regarding `N=C(N)SCCN=C(N)N`, the Potency result in assay [1] and in [2] was “inactive” in each case. In addition, in assay [3], the max response was -2.13% (inactive).

`N[C@@H](Cc1cc(CP(=O)(O)O)cc(-c2ccccc2Cl)c1)C(=O)O`: the Potency entry in assay [4], in assay [7], in [8], in [9], in assay [10] and in [1] was “inactive” each time. The Potency result in assay [11] was “inactive”. In addition, the Potency in [5] and in [6] was > 46 µM (inactive) each time.

Take `Cc1cc(C)c(N(Cc2ccccc2)S(=O)(=O)c2ccc(OCCNC(=O)c3cc4ccccc4o3)cc2)c(C(=O)NO)c1`: the Potency entry in assay [1] and in assay [11] was “inactive” throughout.

`N#Cc1cc2c(OCC(O)CN3CCN(C(c4ccccc4)c4ccccc4)CC3)cccc2[nH]1` (configuration not stated): the Potency entry in assay [1] and in [2] was “inactive” in each case. For the same compound, the Potency in [11] was 3.98 µM (active) and inactive. The max response in assay [3] is 3.24% (inactive).

Take `CN(Cc1ccccc1)C(=O)[C@H](Cc1ccc2ccccc2c1)NC(=O)[C@@H]1CCCN1C(=O)Nc1ccccc1[N+](=O)[O-]`: the Potency entry in assay [1] and in [2] was “inactive” each time. In assay [11], the Potency was 10 µM (active). In addition, the max response in assay [3] is 12.2% (inactive).

Take `CN1CCN(C2=Cc3ccccc3Oc3ccc(Cl)cc32)CC1`: the Potency is 20 µM (active) in assay [4], > 46 µM (inactive) in assay [5], 0.0398 µM (active) in [13] and 3.98 µM (active) in assay [14]. The Potency result in assay [7], in assay [12], in assay [10], in assay [1] and in assay [2] was “inactive” throughout. Further, in assay [3], the max response is 13.7% (inactive).
